{"source": "PubChem BioAssay (NCI)", "note": "This is part of a sample that, as a whole, favours compounds with a hit. Of some 83,000 tested, about 20% had one in any assay.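 96-well plates, one dose, 48 hours. Percent growth reported; active if below 10.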 A number with no mark means an inactive call. Activity calls are given as the source filed them.", "data": [{"tested_on": "HL-60(TB) leukemia", "test": "NCI-60 one-dose screen, 48 h (100 = growth as untreated, 0 = no growth, -100 = all killed)", "conditions": "10 µM unless noted", "values": [{"compound": "CCC(C)(O)CCC(C)(O)CC", "note": "(stereo not given)", "growth": "101%"}, {"compound": "CC1(C)C(=O)/C(=C\\c2ccc(C(F)(F)F)cc2)C[C@]2(C)[C@H]3CC[C@@H]4[C@H]5[C@H](C(=O)/C=C/c6ccc(C(F)(F)F)cc6)CC[C@]5(CO)CC[C@@]4(C)[C@]3(C)CC[C@@H]12", "growth": "92%"}, {"compound": "N#C/C(=C\\c1ccc([N+](=O)[O-])cc1)n1nnc2cc(F)c(F)cc21", "growth": "-27% (active)"}, {"compound": "CN(C)c1ccc(/C=C2/C=C(c3ccccc3)OC2=O)cc1", "growth": "4.38% (active)"}, {"compound": "Cc1cc(=O)[nH]c(/C(=N/Nc2ccccc2)C(=O)c2ccc(Cl)cc2)n1", "growth": "50.7%"}, {"compound": "COc1ccc2nc(-c3ccc(-c4noc(-c5ccc(Cl)cc5)n4)cc3)[nH]c2c1", "growth": "104%"}, {"compound": "COc1cc(/C=C/c2cc(/C=C/c3ccc(O)c(OC)c3)n(-c3ccccc3)n2)ccc1O", "growth": "-42.2% (active)"}, {"compound": "O=C(O)c1ccc(NC(=O)c2ccc(-c3cccc([N+](=O)[O-])c3)o2)cc1", "growth": "105%"}, {"compound": "COc1ccc2c(c1)C(=O)c1c-2c(OCCCN(C)C)nc2cc(Br)ccc12", "growth": "98.4%"}, {"compound": "O=C(CSc1nnc(-c2cc(-c3ccc(Cl)cc3)nc3ccccc23)n1-c1ccccc1)Nc1ccc(Cl)cc1", "growth": "85.8%"}, {"compound": "CN1Cn2c(ccc2C(F)(F)F)C(=O)CS1(=O)=O", "growth": "108%"}, {"compound": "N#Cc1c(-c2ccco2)nc2c(c(-c3ccccc3)nn2-c2ccccc2)c1-c1ccc(O)cc1", "growth": "22.9%"}, {"compound": "COC(=O)CC[C@@H](C)[C@H]1CC[C@H]2C3CC[C@@H]4C[C@@H]5CC[C@]4(C)[C@@]3(O5)[C@H](Br)[C@@H](Br)[C@]12C", "note": "(stereo not given in full)", "growth": "81.2%"}, {"compound": "CCOc1cc(NC(=O)c2ccccc2)c(OCC)cc1N", "growth": "109%"}, {"compound": "CS(=O)(=O)Nc1cc(-c2cc3ncc(C#N)c(Nc4ccc(Oc5ccccc5)c(Cl)c4)c3s2)cnc1Cl", "growth": "64.6%"}, {"compound": "Fc1ccc(-c2ccnc3nc(-c4ccncc4)nn23)cc1", "growth": "96.5%"}, {"compound": "COc1cc(-c2cc(-c3ccc(Nc4nc(Nc5ccc(Cl)cc5)nc(Nc5ccc(Cl)cc5)n4)cc3)no2)cc(OC)c1OC", "growth": "-68.2% (active)"}, {"compound": "CCOC(=O)c1cnn(CC(C)O)c1NC(=O)NCc1ccccc1C(F)(F)F", "note": "(stereo not given)", "growth": "58%"}, {"compound": "CCN1C(=O)N(CC)C2C1NC(=S)N2/N=C/c1ccc(OC)cc1", "note": "(stereo not given)", "growth": "-12.1% (active)"}, {"compound": "c1ccc(-c2c(-c3ccccc3)[n+](Cc3ccc4ccccc4c3)c(-c3cccc4ccccc34)n2Cc2ccc3ccccc3c2)cc1", "growth": "-46.8% (active)"}, {"compound": "CSc1nc2ncncc2[nH]1", "growth": "91.2%"}, {"compound": "O=C1CCCC1[n+]1ccccc1", "note": "(stereo not given)", "growth": "88.1%"}, {"compound": "C=C(C)[C@@H]1CC[C@]2(CO)CC[C@]3(C)[C@H](CC[C@@H]4[C@@]5(C)CC[C@H](O)C(C)(C)[C@@H]5CC[C@]43C)[C@@H]12", "growth": "66.4%"}, {"compound": "O=C(Nc1ccc2c(c1)C(=O)c1ccccc1-2)c1ccccc1", "growth": "101%"}, {"compound": "CNCCCOc1c(Br)cc(CCNC(=O)/C(Cc2ccc(OC)c(Br)c2)=N/O)cc1Br", "growth": "21.3%"}, {"compound": "COc1cc(/C=C/c2ccnc3ccccc23)cc(OC)c1OC", "growth": "15.7%"}, {"compound": "Cc1ccc(CNc2ccc3nc(CCC4CCCCC4)[nH]c3c2)cc1", "growth": "14.8%"}, {"compound": "CCn1cc(-c2[nH]c(=S)ncc2-c2ccc(Cl)cc2)c(-c2ccc(Br)cc2)n1", "growth": "117%"}, {"compound": "COc1ccc2c(c1)CC/C(=C\\c1cncc(Br)c1)C2=O", "growth": "100%"}, {"compound": "O=C1C(Cl)=C(Cl)C(=O)c2c1nc1n2CCCC1", "growth": "74.8%"}, {"compound": "CN(C)CCCN1c2ccccc2Sc2ccc(C(F)(F)F)cc21", "growth": "0.95% (active)"}, {"compound": "CN1C(=O)N(C)C2Nn3c(s/c(=C4\\C(=O)N(CCc5ccccc5)c5ccccc54)c3=O)=NC21", "note": "(stereo not given)", "growth": "56.9%"}, {"compound": "C[C@H](NC(=O)[C@@H]1CSSC[C@@H](NC(=O)c2nc3ccccc3cc2O)C(=O)NCC(=O)N1C)c1ccccc1", "growth": "-27.6% (active)"}, {"compound": "CCCCN(CCCC)CCC(=O)c1ccc(OC)c2ccccc12", "growth": "81.1%"}, {"compound": "N#C/C(=C\\c1ccc(C(F)(F)F)cc1)c1cc2ccccc2[nH]1", "growth": "89.3%"}, {"compound": "O=C(/C=C/C12c3ccccc3C(c3ccccc31)C1C(=O)NC(=O)C12)c1ccc(Cl)cc1Cl", "note": "(stereo not given)", "growth": "-8.27% (active)"}, {"compound": "CCc1c(Cl)nc(N)nc1Nc1ccc(C)c(C)c1", "growth": "88.1%"}, {"compound": "COc1ccccc1/C=C/C(=O)Nc1ccc(F)cc1", "growth": "86.3%"}, {"compound": "NC(=O)c1c(OCc2c(F)cc(Br)cc2F)nsc1NC(=O)NCCCCN1CCCC1", "growth": "-64.6% (active)"}, {"compound": "NNc1ccc(S(N)(=O)=O)cc1", "growth": "75.9%"}]}]}
